# Compound activity as filed in PubChem.
# Rows were chosen to be rich in hits. Some 3.5% of all compounds tested hit in one or more screens of this group.
# GPR151 ag = human GPR151 activation | 1% of 650,000 active | activation, % at 11.2 µM | Q8TDV0 | PathHunter beta-arrestin GPR151 cells, luminescence; in the data active means activation above about 4.9%;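 further: 0% = median of compound wells and 100% = cells with positive control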
# TEAD-YAP inh = TEAD-YAP interaction inhibition | HEK-TIYL cells, TEAD-Gal4/YAP UAS-luciferase luminescence | inhibition, % at 9.12 µM | 1.4% of 640,000 active; in the data active means inhibition above about 32%;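 further: 0% = median of test compound wells and 100% = reference inhibitor wells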
# FBW7 activator = activators of human E3 ligase FBW7; Q969H0; 0.13% of 650,000 active; normalized activity (activation), % at 26.1 µM; AID 1259310; AlphaScreen FBW7–phospho-cyclin E peptide binding, activator screen; in the data active means normalized activity above about 1.9%;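 further: purified mutant Fbw7 with reduced substrate affinity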
# MITF primary = blocks human microphthalmia-associated transcription factor; 0.91% of 650,000 active; inhibition, % at 2.6 µM; AlphaScreen MITF homodimerization, bead proximity signal; in the data active means inhibition above about 50%;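 further: 0% = vehicle wells with protein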
# Target sequence (O75030 whole entry, looked up): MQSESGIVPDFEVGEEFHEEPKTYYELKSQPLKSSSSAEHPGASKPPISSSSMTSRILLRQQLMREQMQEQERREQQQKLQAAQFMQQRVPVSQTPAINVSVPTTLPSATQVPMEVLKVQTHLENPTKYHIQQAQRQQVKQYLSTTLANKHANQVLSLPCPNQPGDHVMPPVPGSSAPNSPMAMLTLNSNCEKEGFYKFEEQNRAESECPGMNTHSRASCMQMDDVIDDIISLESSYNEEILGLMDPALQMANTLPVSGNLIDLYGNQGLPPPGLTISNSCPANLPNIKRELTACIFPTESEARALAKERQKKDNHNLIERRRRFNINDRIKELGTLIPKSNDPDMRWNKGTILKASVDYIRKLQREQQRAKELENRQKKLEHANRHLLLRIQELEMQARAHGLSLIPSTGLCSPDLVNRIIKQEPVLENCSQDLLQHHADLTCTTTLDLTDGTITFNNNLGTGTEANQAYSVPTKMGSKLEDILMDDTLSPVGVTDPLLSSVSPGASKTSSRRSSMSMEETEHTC
# MITF confirm = confirmation of human MITF inhibitors. shares compounds with MITF primary. AID 1259372. inhibition, % at 2.6 µM. AlphaScreen MITF homodimerization, biotin/His-MITF beads. 16% of 4,700 active;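 active means inhibition above a cutoff derived from the DMSO control wells, cut at about 28% in these data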;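 further: 0% = MITF dimer wells with DMSO only; inhibitors lower the bead chemiluminescence by keeping MITF from dimerizing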
# AS interf DR = optically interferes with AlphaScreen signal in dose response; 6% of 480 active; IC50, µM; shares compounds with MITF primary; AID 1259373; AlphaScreen optical interference counterscreen, cell-free; call rule not given here
# AlphaScreen intf2 = AlphaScreen optical interference, counter-screen; shares compounds with MITF primary; LysRS AlphaScreen counterscreen, signal interference, triplicate; inhibition, % at 2.6 µM; 7.6% of 4,700 active; AID 1259376;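 active means inhibition above a cutoff derived from the DMSO control wells, cut at about 30% in these data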
# * hit, by the source's call; x = not tested or not shown.
SMILES,GPR151 ag,TEAD-YAP inh,FBW7 activator,MITF primary,MITF confirm,AlphaScreen intf2,others
CN(C)c1cc(NC(=O)CNC(C)(C)C)c(O)c2c1C[C@H]1C[C@H]3[C@@H](N(C)C)C(=O)C(C(N)=O)=C(O)[C@@]3(O)C(=O)C1=C2O,1.1,-3.0,-0.5,78.2*,59.7*,-4.5,AS interf DR=>6.48
COCCNc1ccnc2c(-c3cccc(Cl)c3)cnn12,0.1,-2.3,0.3,10.6,x,x,
CCc1cccc(C)c1NC(=O)C1CCN(c2nc(C)cc(C)n2)CC1,-1.7,0.6,0.6,26.8,x,x,
Cc1ccc(/C=C/C(=O)NCc2ccco2)o1,-1.2,-10.0,-0.1,64.5*,65.6*,39.1*,
COc1cccc(CNCC(=O)NCc2ccc3c(c2)OCO3)c1,-0.3,3.7,-0.1,59.5*,9.1,14.4,
O=C1N[C@H](CO)C(=O)N2CCN(C(=O)NCc3ccccc3)C[C@H]12,-0.5,1.8,-0.1,81.5*,75.3*,-11.6,AS interf DR=>6.48
COc1cc(NC(=O)c2ccc3nc(-c4ccccc4)sc3c2)cc(OC)c1OC,1.9,-1.1,0.2,67.6*,6.2,5.2,
CCOc1ccccc1C(=O)Nc1ccc2c(c1)C(=O)Nc1ccccc1O2,3.5,-1.9,-0.1,52.8*,-7.3,-10.3,
CCOc1cccc2cc(C(=O)Nc3ccccc3)/c(=N/c3sc4c(c3C#N)CCCC4)oc12,0.1,2.5,0.0,4.8,x,x,
CCCCN(CCCC)S(=O)(=O)c1ccc2c(c1)C(=O)c1cc(S(=O)(=O)N(CCCC)CCCC)ccc1-2,1.3,0.0,0.2,-10.2,x,x,
O=C(CCc1nc2cccnc2n1Cc1cccs1)N1CCc2ccccc21,-0.3,-9.5,-0.1,-5.5,x,x,
O=C(COC(=O)CN1C(=O)c2ccccc2C1=O)Nc1ccc(OC(F)F)cc1,-0.4,1.4,-0.2,-5.3,x,x,
CN1CCN(CCCCOc2ccc(C(=O)c3ccccc3)cc2)CC1,-0.7,2.0,-0.1,74.8*,-0.9,8.0,
COc1ccc(-n2ncc3c(SCC(=O)Nc4cc(C)on4)ncnc32)cc1,1.1,4.6,0.1,23.3,x,x,
O=C(NCCCN1CCCC1)c1ccccc1Cl,-0.2,-2.5,-0.1,55.4*,-0.5,1.3,
COc1cccc(OC)c1C(=O)N1CCN(Cc2cccc(Br)c2)CC1,-1.0,-0.3,0.3,63.7*,-3.4,-6.5,
Cc1ccc(-n2[nH]c(C)c(/C=N/c3ccccn3)c2=O)cc1,-2.9,4.9,-0.3,-7.3,x,x,
CCS(=O)(=O)N1CCN(Cc2ccc(OC)c(Br)c2)CC1,0.5,6.9,0.1,43.8,x,x,
O=C(NCC1CCC2(CCN(Cc3c(O)ccc4ccccc34)CC2)O1)C1CCCO1 (stereo unspecified),-0.1,3.3,0.0,-4.4,x,x,
CCOc1ccc([C@@H]2C[C@H](O)C(=O)N2CC)cc1,-0.6,7.2,0.0,2.1,x,x,
COc1cc(/C=C2/NC(=O)NC2=O)ccc1OCc1cccc(C(=O)O)c1,-2.5,22.8,-0.2,-8.3,x,x,
N#Cc1c(-c2ccco2)cc(-c2ccco2)nc1N,-1.3,4.9,-1.5,84.7*,72.7*,19.9,AS interf DR=>6.48
O=C1c2ccccc2NC(c2cccc([N+](=O)[O-])c2)N1c1ccc(F)cc1 (stereo unspecified),0.2,9.8,-0.1,4.7,x,x,
COc1ccccc1OCC(=O)NC(CC(=O)O)c1ccc(Cl)cc1 (stereo unspecified),1.1,6.2,0.2,18.7,x,x,
CCSc1nc(-c2ccccc2)c(NC(C)=O)s1,-0.7,5.3,-0.2,9.3,x,x,
SMILES,GPR151 ag,TEAD-YAP inh,FBW7 activator,MITF primary,MITF confirm,AlphaScreen intf2,others
O=C1N[C@@H](Cc2ccccc2)C(=O)N2CCN(C(=O)NCc3ccccc3)C[C@H]12,-0.4,8.5,-0.2,77.0*,73.7*,-7.0,AS interf DR=>6.48
CCN(CC)C(=O)C1CCCN(c2nc(NCCOc3ccccc3)c3ncn(-c4ccsc4)c3n2)C1 (stereo unspecified),1.4,19.7,-0.3,6.3,x,x,
CN1CCC(N(C)Cc2ccc(F)c(Br)c2)CC1,-0.7,-12.1,0.5,53.7*,17.8,16.5,
O=C(NCc1ccc2c(c1)OCO2)C1(S(=O)(=O)c2ccc(Cl)cc2)CC1,0.8,9.8,-0.1,87.8*,-2.2,-3.5,
CCOC(=O)C1=C(C)N=c2s/c(=C/c3ccc(Br)s3)c(=O)n2C1c1cc(OC)ccc1OC (stereo unspecified),0.3,-3.6,-0.1,-1.9,x,x,
COCCCNCCOc1c(C)cccc1C(C)(C)C,-0.7,-13.8,0.2,81.4*,12.8,10.0,
Cc1csc2n1c(C(=O)c1ccccc1)c(C)[n+]2-c1ccccc1,0.2,12.7,-0.1,2.8,x,x,
O=C(NCc1cccs1)C(=O)NC1CC1,0.3,1.6,0.0,3.1,x,x,
FC(F)(F)c1ccc(CN2CCN(Cc3cccnc3)CC2)cc1,1.1,-13.4,-0.2,80.8*,-6.5,-6.5,
